This is part of a sample that, as a whole, favours compounds with a hit. Of some 83,000 tested, about 20% had one in any assay.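 Plates (96-well) were seeded with cells, treated with compound at one concentration, and incubated for 48 hours before percent growth was determined.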 Unmarked numbers belong to inactive results. Active and inactive are the calls of the source.

The record followed here is PubChem BioAssay (NCI).

The assay has as its system PC-3 prostate. As to the kind of experiment: NCI-60 one-dose screen, 48 h (100 = growth as untreated, 0 = no growth, -100 = all killed). The settings on record: 10 µM. As to the method:
Growth inhibition of the PC-3 human tumor cell line is measured as a screen for anti-cancer activity. Cells are grown in 96 well plates and exposed to the test compound for 48 hours. Compounds are tested at a single concentration, which is 10^-5 M for most compounds. The reported endpoint is percent growth (GI% or GIPRCNT), where numbers from 0 - 100% represent growth inhibition, and numbers from -100% - 0 represent cell death. For example, a value of 40 represents 60% growth inhibition. A value of 0 means no net growth occurred over the course of the experiment. A value of -40 indicates 40% of cells at the beginning of the experiment died by the end of the experiment. A value of -100 means all cells are dead at the end of the experiment.
NCI-60 Human Tumor Cell Lines Screen was performed using the standard one-dose NCI protocol, which is described in more detail at https://dtp.cancer.gov/discovery_development/nci-60/default.htm.
Compounds with GIPRCNT values below 10 were considered active. Activity score was based on GIPRCNT using the following formula: […]
Score is 0 for GIPRCNT values of 100 or above, 50 for GIPRCNT values of 0, and 100 for GIPRCNT values of -100.
As to `Cc1ccc(C)c(COc2cc(NC(=O)c3ccc4c(c3)OCO4)ccc2N(C)S(C)(=O)=O)c1`, the growth is 26.8%.

For `CC(=O)C1N=NCC1c1ccccc1` (stereo not given), the growth was 95.5%.

Turning to `O=c1[nH]c(=O)n(C2C[C@H](O)[C@@H](CO)O2)cc1C(F)(F)F` (stereo not given in full), the growth was 91.9%.

With `COc1ccc(C(=O)c2ccccc2CN2C(=O)c3ccccc3C2=O)cc1`, the growth was 89.6%.

With `COc1ccc(/C(=N\N)C(=O)c2ccccc2)cc1` (tested in a mixture with another compound), the growth is 90.8%.

Take `COc1cc2cc(Oc3ccc(NC(=O)Nc4ccc(Cl)c(C(F)(F)F)c4)cc3)c(C)nc2cc1OC`: the growth was -0.614% (active).

For `CCCN(CCC)C(=O)[C@H](CC)[C@@H]1CC[C@@H](C)[C@@H]([C@H](C)[C@@H](O)[C@@H](C)C(=O)[C@H](CC)C2O[C@]3(C=C[C@@H](O)[C@]4(CC[C@@](C)([C@H]5CC[C@](O)(CC)[C@H](C)O5)O4)O3)[C@H](C)C[C@@H]2C)O1` (stereo not given in full), the growth is 6.69% (active).

Take `CN(C)CCN(Cc1ccccc1)c1ccc2ccccc2n1`: the growth is 81.4%.

Regarding `CNC(=O)c1cc(Oc2ccc3c(c2)sc2nc(-c4ccc(N)cc4)cn23)ccn1`, the growth was 29.2%.

`COc1cc2c(cc1NC(=O)C(Cl)Cl)-c1ccc(NC(=O)C(Cl)Cl)cc1C2`: the growth is 18.8%.

With `Cc1n[nH]c(C)c1N=Nc1cccc2c1C(=O)c1ccccc1C2=O`, the growth was 90.5%.

Take `CC(=O)O[C@@]12CO[C@@H]1C[C@H](O)[C@@]1(C)C(=O)[C@H](O)C3=C(C)[C@@H](OC(=O)[C@H](O)[C@@H](NC(=O)OC(C)(C)C)c4ccccc4)C[C@@](O)([C@@H](OC(=O)c4ccccc4)C12)C3(C)C` (stereo not given in full): the growth was 31.7%.

As for `COc1cc2c(cc1OC)C(C(CCCCCC(CCC(C)C)C1NCCc3cc(OC)c(OC)cc31)CCC(C)C)NCC2` (stereo not given), the growth is -92.3% (active).

With `O=C(N/N=C/c1ccc(Cl)cc1)c1ccccc1Nc1cccc(C(F)(F)F)c1`, the growth is 71.6%.

With `O=S(=O)(Oc1ccc(-c2ccc3sccc3c2)cc1)c1ccc(F)cc1`, the growth was 91%.

In the case of `NC(=O)c1cccc(-n2ccc3cc(NC(=O)Nc4ccc(Cl)c(C(F)(F)F)c4)ccc32)n1`, the growth was 53.4%.

Turning to `COc1cc(C2CC(c3ccccc3)=NN2C(C)=O)cc(OC)c1OC` (stereo not given), the growth was 37.3%.

Consider `COc1cc(-c2nn(-c3ccc(NC(=O)NCCCNC(=O)c4ccccc4)cc3)cc2-c2ccncc2)ccc1Cl`, for which the growth is 19.4%.

In the case of `CCOC(=O)c1cc(C(=O)c2cc(OC)c(OC)c(OC)c2)n2ncc3ccccc3c12`, the growth was 54.6%.

In the case of `CCCCCCCCCCOC(c1ccccc1)c1ccccc1`, the growth is 83.5%.

With `Cc1ccc(C(C)C)c(O)c1NC(=O)OC(C)C`, the growth was 85.5%.

Take `CN(C)c1ccc(/C=N/NC(=O)c2cccc3ccccc23)c(Cl)c1`: the growth was 20.3%.

With `COC(=O)c1cc2oc(/C=C3/SC(=S)N(N)C3=O)cc2n1Cc1ccccc1`, the growth is -3.5% (active).

Consider `CCOS(=O)(=O)c1c(C(C)C)cc(C(C)C)cc1C(C)C`, for which the growth is 96%.

`O=C(O)COc1c(Cl)cc([N+](=O)[O-])cc1Cl`: the growth is 65.3%.

In the case of `CCOC(=O)c1cc(C(=O)c2ccc(OC)c(OC)c2)n2c1ccc1ccc3cccnc3c12`, the growth was 22.2%.

For `Cc1nn(-c2ccccc2)c2nc(Cl)c(C=O)c(-c3ccccc3)c12`, the growth was 77.4%.

In the case of `CCCCC1(O)CCCCC1`, the growth was 103%.

In the case of `COC1OC(COS(=O)OC)C(O)C(O)C1OS(=O)OC` (stereo not given), the growth is 100%.

`COc1ccc(-c2nn(-c3cccc(Cl)c3)cc2-c2c(C#N)c(=O)n3[nH]c(-c4ccccc4)nc3c2C#N)cc1`: the growth is 101%.

In the case of `CC(C)Cc1ccc([C@H](C)C(=O)O)cc1`, the growth was 93.6%.

In the case of `CN1C(=O)C2(Nc3cc(Cl)ccc3S2)c2cc(Cl)ccc21` (stereo not given), the growth is 73.7%.

Turning to `CC1/C=C/C=C/C=C/C=C/C=C/C=C/C=C/C(O[C@@H]2O[C@H](C)[C@H](O)[C@@H](O)[C@@H]2N)CC(O)C(C(=O)O)C(O)CC(=O)CC(O)CC(O)CC(O)CC(=O)CCCC(=O)CC(=O)OC1C(C)CC(C)C(O)CC(=O)c1ccc(N)cc1` (stereo not given in full), the growth is -95.7% (active).

For the molecule `COc1ccc(C(=O)N/N=C/c2cc(C(F)(F)F)ccc2Cl)cc1`, the growth was 90.9%.

Turning to `COc1cc(NC(=O)C2=C(N3CCOCC3)/C(=C/c3ccc(Cl)cc3)CC2)cc(OC)c1OC`, the growth is 44.8%.

Regarding `COc1ccc(-c2n[nH]nc2-c2cc(OC)c(OC)c(OC)c2)cc1`, the growth was 23.4%.

On to `O=c1cn[nH]c2ccc(Br)cc12`, for which the growth was 95.4%.

As to `NC1=NC(c2ccc(Cl)cc2)C2=C(N1)/C(=C/c1ccc(Cl)cc1)CCC2` (stereo not given), the growth is 79.5%.

Turning to `Clc1ccc(Cc2ccncc2)cc1`, the growth is 103%.

For the molecule `CCn1c(SC/C(=N/O)c2ccccc2)nnc1-c1ccccc1`, the growth was 81.2%.
